Test results taken from the supplement of paper PMC6555819.

Columns and labels:
Assay in all cases: PBM binding z-score (relative to random genomic background probes); higher = stronger binding; sequences stand for … in GC…GCGATTGACAGCGTAGAATGAAGG
[1] = test system: RARb homodimer (NR concentration 270 nM)
Procedure, shortened: (§1)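 The probes on custom Agilent 4×180K protein-binding microarrays were double-stranded, with 34-nt variable regions bearing direct-repeat seeds, single-nucleotide variants, half-site ablations and random human genomic background sequences. Incubation lasted 1 h with ligand-free nuclear receptor dimers in PBS pH 7.4, 2% milk, 0.02% Triton X-100, 1 mM DTT, 0.2 mg/mL BSA and 0.4 mg/ml salmon testes DNA. Antibodies against each partner (one per run) detected bound dimers, and fluorescence scans were regression-normalized. Binding z-scores take the random background probes as reference.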

[2] = test system: RARg:RXRa (NR concentration 270 nM, RXRa partner concentration 90 nM)
Procedure, shortened: as §1

[3] = test system: RARg homodimer (NR concentration 270 nM)
Procedure, shortened: as §1

[4] = test system: RXRa DBDmut IVT, anti-RXR (DBD mutation: RXRa K156A/R161A, NR concentration 90 nM)
Procedure, shortened: as §1

[5] = test system: RXRa homodimer (NR concentration 180 nM)
Procedure, shortened: as §1

[6] = test system: THRa:RXRa (NR concentration 90 nM, RXRa partner concentration 90 nM)
Procedure, shortened: as §1

[7] = test system: THRa homodimer (NR concentration 90 nM)
Procedure, shortened: as §1

[8] = test system: VDR homodimer (NR concentration 270 nM)
Procedure, shortened: as §1

| Sequence | PBM binding z-score [1] | PBM binding z-score [2] | PBM binding z-score [3] | PBM binding z-score [4] | PBM binding z-score [5] | PBM binding z-score [6] | PBM binding z-score [7] | PBM binding z-score [8] |
| --- | --- | --- | --- | --- | --- | --- | --- | --- |
| TCTTGTAGATCAACAGGAGCTTAAGAAAGATCGA | -1.46 | 0.118 | -0.187 | -0.0794 | -0.154 | -0.552 | -1.65 | -0.768 |
| CCTCGGAAGACAACAGGAGGTCAGAGCTGCCAGA | 2.77 | 1.94 | 1.99 | -0.3 | 1.69 | 2.04 | 0.668 | 1.28 |
| GCGACTGGGGCAAAGCAGGTTACCAGAAGGTTGG | 1.32 | 0.622 | 0.806 | -0.155 | 0.313 | 2.87 | -0.356 | -0.376 |
| CCTACTGGGCCAAGTTCATTGATCAGTCAAAGCA | 1.71 | 1.45 | 1.09 | 2.37 | 0.409 | 0.994 | 0.294 | 4.4 |
| CCTACTGGACCATCAGGTCATTGATATCAACGTT | 2.7 | 1.67 | 1.56 | 1.08 | 1.37 | 3.38 | 3.78 | 2.38 |
| ACTCGGAGGACATAGGTCAGAGCTACGCCAGTGA | 2.6 | 3.03 | 2.28 | 0.527 | 2.26 | 2 | 0.0623 | 0.202 |
| ATCTCTAGGTAACAAGTTCAGTCAAAGAGAGGAC | 1.92 | 1.45 | 1.43 | 1.09 | 0.866 | 1.62 | 1.12 | 2.65 |
| CCAACTGGGGCAGAAAGGTTACCATACCATCCGG | 2.5 | 1.72 | 1.37 | -0.546 | 1.76 | 1.06 | 0.0988 | -0.202 |
| CCTGCTAGGTCAATGGTCAGCTAGAGCAGCTCGC | 2.68 | 3.14 | 3.81 | 1.45 | 2.19 | 2.33 | 0.515 | -0.262 |
| TAGCCTAGGTCATTCAGGGGCCAGTGTAGAAAGC | 3.6 | 6.11 | 4.75 | 1.83 | 3.15 | 3.58 | 0.809 | 1.58 |
| TTACCAAGGTGAGCTGAGGTCGTTCATCCAACTC | 1.81 | 1.4 | 0.963 | 0.409 | 1.3 | 4.63 | 2.3 | 2.41 |
| TTACCAAGGTGAGCTGAGGTCTTTGATCCAACTC | 0.568 | 0.335 | 0.384 | -0.584 | 0.322 | 4.17 | 0.8 | -0.646 |
| CCTAGTTGGTCAGGAGGTCTCACACCGGATATGA | 1.11 | 0.617 | 0.718 | -0.451 | 0.298 | 0.191 | 0.505 | 0.261 |
| CGTCAAAGTTGAACTAAGGTAACGTAAAGCACGC | 1.98 | 2.06 | 1.86 | 0.678 | 1.68 | 4.72 | 1.74 | 0.519 |
| CAAAGTAGGTCAAAGGTCAAAGTCGAGCCAACCA | 5.32 | 8.87 | 7.72 | 3.17 | 10.4 | 4.54 | 1.22 | 3.8 |
| TCGCGTAGGTTACCAATGGGGCATTCAGCTTTCT | 0.809 | 1.42 | 0.306 | 0.302 | 0.572 | 0.107 | -0.509 | -0.338 |
| CGTCCAAGGTAAAAGGTCAGTGAAGAGATGACGG | 4.88 | 4.86 | 5.11 | 0.584 | 5.53 | 3.28 | 0.539 | 0.435 |
| TCTTGTAGATCAATAGGAGGTTAAGAAAGATCGA | 0.457 | 0.595 | 0.446 | 1.01 | 0.992 | 0.723 | -0.311 | -0.266 |
| CCTGCTAGGTCAATGGTCATCTAAAGCAGCTCGC | 2.97 | 3.73 | 4.61 | 1.79 | 2.51 | 2.23 | 0.612 | 0.333 |
| TTACCAAGGTGAAGGTCGTCGATCCCTCTGTAGA | 1.78 | 1.59 | 1.7 | -0.188 | 2.12 | 2.36 | 0.653 | -0.137 |
| CAAACTAGGACAAGAGGTCAAAGTCCGCTTCCCG | 4.38 | 5.63 | 4.63 | 2.33 | 6.3 | 3.92 | 1.89 | 4.42 |
| CAAACTAGGTCACCGAGGTCAAAGTCCGTGCGTA | 5.47 | 6.99 | 7.18 | 3.46 | 7.09 | 4.93 | 4.37 | 7.68 |
| TCAGACACGTGAAGGTAACTCAGGTACGCAGTCG | 0.104 | 0.176 | 0.219 | 1.06 | 0.661 | 1.21 | -0.125 | 0.218 |
| TCATATAGGTAAAGTTGAAAGTCGAACGATATGA | 0.521 | 0.699 | 0.882 | 1.02 | 1.15 | 0.311 | -0.665 | 0.121 |
| CCTTACGGGTCACAGACAGGTTATAGCATTTGGA | 3.16 | 5.97 | 4.84 | 1.77 | 5.47 | 3.03 | 0.316 | 0.727 |
| AGTCAAAGTTCATCTAGGTGACGTAAGATATGCT | 3.92 | 5.42 | 5.9 | 4.62 | 4.44 | 3.16 | 0.193 | 4.86 |
| TCAGACAGGTGAAGGTAAGTCAGGTACGCAGTCG | 1.09 | 0.505 | 0.581 | 1.17 | 0.716 | 0.959 | 0.538 | 0.0228 |
| TCTTGTAGGTCAGCAGGTTAAGAAAGCTGGCCAA | 3.05 | 4.48 | 4.43 | 0.785 | 3.23 | 1.97 | -0.325 | 0.0594 |
